# Molecular target: Glucose transporter (Leishmania mexicana) (UniProt O61059)
# Assay: ST_JUDE_LEISH: Cytotoxicity at 2uM final concentration against transgenic Leishmania Mexicana promastigotes LmGT2 that are glucose transport deficient and complemented with the L. Mexicana glucose transporter 2. Activity is measured by DNA content using SYBR green in vitro
# Type: functional
row,SMILES,inhibition [%]
1,CCC(=O)Nc1ccc(Nc2nc(C)cc(N3CCCC3)n2)cc1,2.39
2,Cc1cc(NC(=O)NCCN2CCC(NS(=O)(=O)c3ccc(C(F)(F)F)cc3)C2)c2ccccc2n1 (stereo not given),7.4
3,Cn1cncc1C(=O)Nc1ccc(-c2ccc(-c3nc4cc(C(F)(F)F)ccc4[nH]3)cc2)cc1,4.64
4,C=Cc1ccccc1C1(O)CCN(CCCCNC(=O)c2ccc(-c3ccc(C#N)cc3)cc2)CC1,-1.41
5,COc1ccc2cc(CNCCCCCCNCc3ccc4cc(OC)ccc4c3)ccc2c1,103
6,O=C(NCC1CCN(Cc2ccc3c(c2)OCCO3)C1)c1cc(-c2ccccc2F)cs1 (stereo not given),7.55
7,CC(C)(C)OC(=O)N[C@@H](CS(=O)(=O)CCNC(=N)COCc1ccccc1)C(=O)OC(C)(C)C,5.74
8,CNCCNCc1ccc(-c2ccc(-c3nc4cc(F)ccc4[nH]3)s2)cc1,8.77
9,COc1ccc2nccc([C@@H](O)CN3CCC(NCc4ccc5c(c4)oc(=S)n5C)CC3)c2c1,1.46
10,COc1cc2nc(NCc3nc4ccccc4[nH]3)nc(N)c2cc1OC,10.3
11,Cc1cc(C(=O)Nc2ccc3c(c2)CCN3C2CCN(Cc3ccc(O)cc3)C2)no1 (stereo not given),2.38
12,O=C(Nc1ccc(N2CCCCC2)c(Cl)c1)c1ccc(Br)o1,2.35
13,Cc1cccc2nc(-c3ccc(-c4cccc(CN5CCC(CCN6CCCCC6)CC5)c4)s3)[nH]c12,-3.24
14,CCCNc1ccc2nccc(CCN3CCC(NCc4ccc5c(n4)NC(=O)CS5)CC3)c2n1,8.69
15,O=C1Nc2cccc3c2C1(CCCCN1CCC(c2c(-c4ccc(F)cc4)[nH]c4ccccc24)CC1)CCC3 (stereo not given),6.27
16,Cc1ccc(Nc2nc(-c3ccccn3)cs2)nc1,69.3
17,CC1(C)NC(N)=NC(=N)N1OCc1cc(Cl)cc2c1OCOC2,0.71
18,CCOC(=O)c1cc(C(=O)NCCCCN2CCC(c3cn(C)c4ccccc34)CC2)ccc1-c1ccc(C(F)(F)F)cc1,1.11
19,Cc1ccc2cc(NC(=O)CCCCCCCON3C(N)=NC(N)=NC34CCCCC4)ccc2n1,0.83
20,Cc1ccc(O)cc1Nc1ccnc2cc(-c3csc(CN4CCN(C)CC4)n3)ccc12,5.57

row,SMILES,inhibition [%]
1,Cc1cc2c(cc1C(F)(F)F)N(C(=O)Nc1cc(C(=O)NC3CCN(Cc4ccccc4)C3)cc(C(F)(F)F)c1)CC2 (stereo not given),7.35
2,COc1cc(C(=O)N2N=C(c3c(-c4ccccc4)c4cc(Br)ccc4[nH]c3=O)CC2c2cccc([N+](=O)[O-])c2)cc(OC)c1OC (stereo not given),3.79
3,OC1=C2C(=Nc3ccccc3SC2c2ccccc2)c2ccccc21 (stereo not given),1.01
4,CCOc1cc(C(=O)Nc2ccc3nc(N4CCN(C)CC4)cc(C)c3c2)cc(OCC)c1OCC,1.63
5,O=C(Nc1ccc(Cn2ncc(N3CCCNCC3)c(Cl)c2=O)cc1)Nc1cccc(Oc2ccccc2)c1,1.79
6,C(=Cc1nc2ccccc2s1)c1ccc2c(c1)OCCO2,-2.03
7,CN(C)c1ccc(NC(=O)Nc2ccnc3ccccc23)cc1Br,6.85
8,O=C(NC(CCCN1CCC(c2ccccc2)CC1)c1ccc(Cl)c(Cl)c1)c1cc(C(F)(F)F)cc(C(F)(F)F)c1 (stereo not given),1.89
9,Cc1nn(-c2ccccc2)nc1C(=O)N(Cc1ccc(-c2ccc(CNCCc3ccc(S(C)(=O)=O)cc3)cn2)cc1)C(C)CN(C)C (stereo not given),3.9
10,CN(c1ccc(NC(=O)Nc2cc(C(F)(F)F)ccc2F)cc1)c1ccnc(NCCN2CCCC2)n1,4.41
11,Cc1cccc2nc(-c3ccc(-c4ccc(CN5CCCCC5)cc4)cc3)[nH]c12,10.2
12,COc1ccc(NC(=O)Nc2ccc(-c3ccccc3)cc2)cc1Cn1cnc(N2CCCNCC2)cc1=O,4.94
13,Clc1cccc(C23N/C(=N\c4nc5ccccc5[nH]4)NC2(c2ccccc2)N/C(=N\c2nc4ccccc4[nH]2)N3)c1 (stereo not given),4.94
14,Cn1cc(CCNc2ccnc(N3CCC(c4ncc[nH]4)CC3)n2)c2ccccc21,-2.28
15,Cc1noc(C)c1-c1ccc2c(Nc3nccc4ccccc34)c(C(N)=O)cnc2c1,102
16,CN1CCN(CCCN(Cc2ccc(-c3ccc(CNCc4ccc5c(c4)OCO5)cc3)cc2)C(=O)Nc2ccccc2)CC1,11
17,O=[N+]([O-])c1cccc(S(=O)(=O)N2CCN(CC(O)COc3ccc(-c4ccccc4)cc3)CC2)c1 (stereo not given),4.46
18,CCOc1ccc(-c2nonc2NC(=O)CC(C)C)cc1OCC,-1.25
19,Cc1ccccc1N1CCN(c2ccc(C(=O)Nc3ccccc3)cc2)CC1,1.33
20,COc1ccc(CNCc2ccc(F)cc2)cc1-c1cccc(S(=O)(=O)NCCN2CCCC2)c1,1.01
